The structures appear in SMILES notation. The list shows a part of the results. Results filed as inconclusive are left out. Activity calls are given as the source filed them. The call rests on the fitted dose curve.
On the % scale 0 is the no-effect control and ±100 the full control effect; potency means the concentration at half of the fitted maximal effect.

The test deals with Chikungunya virus nsP2 protease. The test can be described thus: Confirmatory qHTS for inhibitors of NSP2Pro chikungunya virus (CHIKV) (AID 1964105). Further: nearly all actives have a fitted effect of over 75% in size. The settings on record: CHIKV nsP2 protease enzymatic activity; series mostly up to 25.5 µM; activity change, negative = inhibition: at the top concentration. The text has this: PI: Natalia J. Martinez Ph.D.
National Center for Advancing Translational Sciences (NCATS),
National Institute of Health (NIH), Rockville, Maryland
Chikungunya virus (CHIKV) is a mosquito-borne RNA virus that has emerged as one of the most important global arboviral threats in the last decade. Although the first CHIKV vaccine has recently been FDA approved for use in healthy adults at increased risk, to date, there are no available antiviral drugs for CHIKV infection. CHIKV nsP2 protease plays a crucial role in the processing of the viral polypeptide precursor to release enzymes required for viral replication, thus making it a promising drug target for antiviral discovery. Here, we established a high-throughput pipeline to identify small molecule inhibitors of nsP2 proteolytic activity. The pipeline is composed of a suite of 1,536-well in vitro assays to support quantitative high-throughput (qHTS) screening campaigns. Specifically, we developed a fluorescence resonance energy transfer (FRET)-based assay using a fluorogenic peptide substrate encompassing an endogenous cleavage site and purified recombinant protease domain (nsP2pro). Using this assay, we interrogated ~37,000 small molecules, including those in drug repurposing libraries as well as chemically diverse and medicinal chemistry-friendly compounds. Hits were selected for follow-up validation against full-length nsP2 and an additional peptide. FRET-based 1,536-well assays for papain, hepatitis C virus NS3-4A, and human furin proteases were implemented to characterize compound selectivity. […] Novel compounds were identified to be potential nsP2 inhibitors and molecular docking analyses were performed to explain the binding mode of selected hits. In vitro antiviral activity was evaluated for a subset of compounds using a high-throughput CHIKV infection assay. To our knowledge, the pipeline presented here is unprecedented for CHIKV antiviral discovery research.
PROTOCOL TABLE (as described by Inglese J, Shamu CE and Guy RK. 2007)
SEQUENCE No. (e.g., 1, 2, 3, etc.); […] (e.g., Cells, Incubation, Reagent, etc.); VALUE; DESCRIPTION.
1; Control / Compound; 20 nL; Echo 655 acoustic dispenser, Greiner 1536-well solid bottom black plate.
2; Enzyme; 4 uL; BioRAPTR FRD liquid dispenser (Beckman Coulter).
3; Incubation; 15 min; room temperature.
4; Reagent; 4 uL; 2.5 uM Peptide 2 substrate.
5; Incubation; 1 hr; room temperature.
6; Detection; Fluorescence; WiewLux microplate reader (PerkinElmer), 525 nm excitation, 598/25 nm emission.
NOTES (numbers refer to sequence numbers above).
1.Briefly, 20 nL DMSO, positive control ZnAc (20nM final concentration), and test compounds were transferred into a 1,536-well solid bottom black plate (789176-F, Greiner One) via Echo 655 acoustic dispenser (Beckman Coulter). For primary screens, compounds were tested at 7 concentrations, 1:3 dilution points ranging from 25 uM to 34 nM. Follow-up confirmatory screens were carried out at 11 concentrations, 1:3 dilution points from 25 uM to 0.42 nM.
2.Four uL nsP2pro enzyme mix (150 nM final concentration) in 10 mM Tris-HCl pH 8.0 with 0.01% Tween 20 assay buffer was dispensed into the plate using a BioRAPTR FRD liquid dispenser (Beckman Coulter).
3.The plate was incubated at room temperature (protected from light) for 15 min
4.Four microliter of peptide 2 substrate (2.5 uM final concentration) in assay buffer was added to the plate.
5.After 1 hour, plates were immediately read on a ViewLux high-throughput CCD imager (Exposure = 10 sec, Gain = High, Speed = Slow, Binning = 2X). The above assay was also incorporated in the NCATS HTS facility41, which allowed for robotic liquid and compound dispensing, microplate handling, and fluorescence reading.
Inglese J, Shamu CE and Guy RK, Reporting data from high throughput screening of small molecule libraries, Nature Chemical Biology, 2007, 3(8): 438-441. doi.org/10.1038/nchembio0807-438.
(In general: Quantitative high-throughput screening tests each substance at several concentrations.)
For `CCOc1ccc(N(Cc2ccccc2)C(=O)c2nc(S(C)(=O)=O)ncc2Cl)cc1`, the Potency was 3.18 µM (active).

As for `O=C(O)c1cccc(-n2[nH]c(-c3ccccc3)cc2=O)c1`, the “activity change, negative = inhibition” value was 29.6% (inactive).

In the case of `CCC(C)C(=O)OC1C(C)C2(O)C(C=C(CO)CC3(O)C(=O)C(C)=CC32)C2C(C)(C)C12OC(=O)C(C)C` (stereo not drawn), the “activity change, negative = inhibition” value is -4.03% [at 8.62 µM] (inactive).

`Oc1ccc(OC2CCCCO2)cc1` (stereo not drawn): the “activity change, negative = inhibition” value is -21.2% (inactive).

As for `CCOc1ccc(NC(=O)c2c(NC(=O)Cc3ccccc3)sc3c2CCC(C)C3)cc1` (stereo not drawn), the Potency is 7.11 µM (active).

On to `C=CC(=O)c1ccc2ccccc2c1`, for which the Potency was 6.34 µM (active).

As to `COC([CH2][Hg])CNC(=O)c1ccccc1OCC(=O)O` (stereo not drawn), the Potency is 2.25 µM (active).

Take `N#CSc1cc(SC#N)c(N)nc1N`: the Potency is 0.318 µM (active).

On to `Cn1nnnc1Sc1ncnc2n[nH]c(-c3cccc(S(C)(=O)=O)c3)c12`, for which the Potency is 3.18 µM (active).

Consider `CCOc1ccc(NC(=O)c2c(NC(=O)Cc3ccccc3)sc3c2CCCCC3)cc1`, for which the Potency was 7.98 µM (active).

For the compound `C=Cc1c(C)c2cc3nc(cc4[nH]c(cc5nc(cc1[nH]2)C(C)=C5CCC(=O)O)c(CCC(=O)OC)c4C)[C@@]1(C)C3=CC=C(C(=O)OC)[C@H]1C(=O)OC`, the “activity change, negative = inhibition” value is 126% (inactive).

Regarding `C[C@@H]1C[C@@H](O)[C@@]23CO[C@]2(CO)C[C@@H](O)CC3[C@@]12CC(c1ccoc1)OC2=O` (stereo partly drawn), the “activity change, negative = inhibition” value is 28.5% [at 16.7 µM] (inactive).

`CCc1ccccc1NC(=O)c1cnn(-c2ccc(F)cc2)c1C1CCNCC1`: the “activity change, negative = inhibition” value is -9.95% (inactive).

These data come from PubChem BioAssay (NCATS).
